The nature of assay [1]: inhibitors of TNFa-induced NFkB p65 translocation, primary screen, imaging, HUVEC, MLSMR starter and 10KST1 sets (AID 438;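 active means inhibition above 20% together with a positive visual image hit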;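 further: compound added about 3h40 before a 20 min TNFalpha stimulation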;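 on inhibition: signal is the nuclear over cytoplasmic p65 intensity ratio per well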). The note with it: HUVEC TNFa-induced p65 nuclear translocation; cell count: measured here: nuclei count (cytotoxicity indicator), at 2.08 µM; inhibition: at 2 µM, stronger effect = higher value, 0% TNFa-plus-vehicle, 100% no-TNFa wells.
A short description of assay [2]: reduction of polyQ htt aggregates in cells – imaging, exon1htt(103Q)mCFP cells, high-content imaging, primary screen (AID 483;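 active means visual image review flags a hit and inhibition of aggregation exceeds 20%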;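 further: compound exposure lasted 3 days before fixation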;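 on nuclei count: percent of the per-plate median nuclei count of sample wells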). The note with it: exon1htt(103Q)mCFP cell line, aggregate imaging, at 2 µM; inhibition of aggregation: stronger effect = higher value; nuclei count: measured here: cell count, toxicity.
A short description of assay [3]: endothelial E-selectin expression blockers – imaging, HUVEC, immunofluorescence, MLSMR starter and 10KST1 sets, primary screen (AID 487;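 active means visually confirmed hit in the image check and inhibition above 20%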;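 on inhibition: signal is fraction of cell area covered by stained E-selectin grains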;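 on nuclei count: 100% = median nuclei count of all wells on the same plate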). To be noted: HUVEC TNFalpha-induced E-selectin immunofluorescence imaging, at 2 µM; inhibition: stronger effect = higher value; nuclei count: measured here: cell number, toxicity.
Assay [4] addresses Voltage-gated potassium channel subunit beta-2 (Rattus norvegicus) (UniProt P62483). The assay can be described thus: inhibitors of rat Kvbeta2 reductase activity – biochemical, NADPH fluorescence, primary screen (AID 622).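 Further: slope of raw intensity against log time taken from 70 to 1610 s.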 The note with it: recombinant KvBeta, 4-cyanobenzaldehyde reduction, at 10 µM, stronger effect = higher value.
The target is the same in assay [5]. The experiment in a line: enhancers of rat Kvbeta2 NADPH turnover – biochemical, NADPH fluorescence, primary screen (AID 623;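 active means NADPH fluorescence slope more negative than the mean of all samples by about 3 SD, 99.7% confidence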;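 further: fluorescence intensity change per second fitted from 20 to 320 s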). To be noted: Recombinant KvBeta, NADPH fluorescence decrease slope, 10 min; at 10 µM; stronger effect = lower value.
The target of assay [6] is Alpha-2C adrenergic receptor (Homo sapiens) (UniProt P18825). The experiment in a line: compounds altering alpha2C-coupled GIRK flux – cell-based, HEK293 alpha2C/GIRK1/2, thallium flux, primary screen (AID 624;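 active means fluorescence slope after compound addition differing from the mean of all screened samples at 99.7% confidence, in either direction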;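 further: slope of fluorescence ratio to pre-addition baseline per second over 15 to 24 s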). To be noted: thallium flux BTC fluorescence, at 10 µM, actives lie on both sides.
Sequence of Alpha-2C adrenergic receptor (Homo sapiens) (P18825 whole entry, looked up): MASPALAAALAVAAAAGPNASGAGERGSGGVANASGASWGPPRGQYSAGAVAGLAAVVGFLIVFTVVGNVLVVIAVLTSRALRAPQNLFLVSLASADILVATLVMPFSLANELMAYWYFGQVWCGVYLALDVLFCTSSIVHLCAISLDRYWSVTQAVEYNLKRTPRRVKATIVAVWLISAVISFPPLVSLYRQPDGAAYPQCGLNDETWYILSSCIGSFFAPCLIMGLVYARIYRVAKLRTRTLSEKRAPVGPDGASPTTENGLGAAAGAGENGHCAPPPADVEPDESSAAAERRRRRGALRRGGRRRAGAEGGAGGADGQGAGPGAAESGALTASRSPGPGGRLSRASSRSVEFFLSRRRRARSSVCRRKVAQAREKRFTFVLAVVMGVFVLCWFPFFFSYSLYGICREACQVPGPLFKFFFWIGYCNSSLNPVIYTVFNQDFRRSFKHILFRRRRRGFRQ
A short description of assay [7]: blockers of RIG-like receptor reporter activation – cell-based, Sendai virus stimulus, luciferase, 10K MLSCN set, TLR/RLR signaling modifier project, primary screen (AID 602276;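 active means inhibition at or above 50% at 10 µM; inactive means inhibition below 50%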;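 further: firefly luciferase from ISG56 promoter only with Renilla not read in this screen; 0% = Sendai virus plus DMSO and 100% = medium plus DMSO without virus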). To be noted: HEK293 RL24 IRF3 luciferase reporter, at 10 µM, stronger effect = higher value. Background: In a reporter assay the amount or activity of a reporter protein is the signal.
Assay [8] can be described thus: TLR3 IRF3 reporter activation blockers – cell-based, poly I:C stimulus, luciferase, 10K MLSCN set, primary screen (AID 602277;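 active means inhibition of the reporter signal at or above 50%; inactive means inhibition below 50%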). To be noted: HEK293-TLR3 RL24 IRF3 luciferase reporter, at 10 µM, stronger effect = higher value.

As a reminder, the inhibition is the drop in the measured response relative to a control, in per cent.

Active and inactive are the calls of the source.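 How the source made its calls, unless noted: active means fluorescence slope higher than the sample average by over 3 SD (cut at about -0.22 in these data, passing the limit was not always enough); inactive means the rest.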

Sequence of Voltage-gated potassium channel subunit beta-2 (Rattus norvegicus) (P62483 whole entry, looked up): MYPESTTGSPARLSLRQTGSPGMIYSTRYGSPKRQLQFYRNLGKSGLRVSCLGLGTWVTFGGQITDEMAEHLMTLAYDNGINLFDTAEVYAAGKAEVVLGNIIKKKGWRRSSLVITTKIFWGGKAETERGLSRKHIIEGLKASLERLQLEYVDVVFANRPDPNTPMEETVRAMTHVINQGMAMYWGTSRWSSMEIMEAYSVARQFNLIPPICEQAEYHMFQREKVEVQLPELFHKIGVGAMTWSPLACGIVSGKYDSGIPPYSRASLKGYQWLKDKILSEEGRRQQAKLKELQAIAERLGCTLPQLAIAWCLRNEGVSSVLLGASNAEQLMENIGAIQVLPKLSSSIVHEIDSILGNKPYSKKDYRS

`COc1nc(Oc2ccc(=O)n(C)n2)nc(N(C)C)n1`: the cell count in assay [1] is 420. Further, the inhibition in assay [1] is 1% (inactive); in assay [3] it was -52.1% (inactive); in assay [7], 6.15% (inactive); in assay [8], 12% (inactive). In assay [2], the inhibition of aggregation was -5.2% (inactive). Further, the nuclei count in assay [2] is 116%; in assay [3], 110%. Also, the fluorescence slope in assay [4] is -0.357 (inactive). For the same compound, the NADPH fluorescence slope in assay [5] was -1.9e-05 (inactive). For the same compound, in assay [6], the slope was 0.00579 (inactive).

With `CN(C1CCCCC1)S(=O)(=O)c1ccc(S(=O)(=O)N2CCCC2)cc1`, the cell count in assay [1] was 737. Further, the inhibition in assay [1] is -10.5% (inactive); in assay [3], -78.3% (inactive); in assay [7], 16.1% (inactive); in assay [8], 21.2% (inactive). For the same compound, the inhibition of aggregation in assay [2] is -9.6% (inactive). Further, the nuclei count in assay [2] turned out to be 100%; in assay [3], 126%. In addition, the fluorescence slope in assay [4] is -0.432 (inactive). Besides, in assay [5], the NADPH fluorescence slope was -2.1e-05 (inactive). Moreover, the slope in assay [6] was 0.00521 (inactive).

Regarding `O=C(Nc1ccccc1-c1nc2ccccc2o1)c1ccc2c(c1)OCCO2`, in assay [1], the cell count worked out at 530. Besides, the inhibition in assay [1] was -7.2% (inactive); in assay [3], 48.6% (inactive); in assay [7] it was 11.3% (inactive); in assay [8] it was 13.7% (inactive). In assay [2], the inhibition of aggregation is -29.9% (inactive). Besides, the results for the nuclei count in assay [2] and in assay [3] were 99.2% and 87.4%, respectively. The fluorescence slope in assay [4] is -0.131 (inactive). Moreover, the NADPH fluorescence slope in assay [5] is 1.2e-05 (inactive). Also, in assay [6], the slope is 0.0146 (inactive).

Regarding `O=C(NCc1ccccc1)C1CCN(S(=O)(=O)c2cccc3cccnc23)CC1`, the cell count in assay [1] amounted to 823. The inhibition in assay [1] was -3% (inactive); in assay [3] it was -37.7% (inactive); in assay [7] it was -3.36% (inactive); in assay [8], 33.1% (inactive). Further, in assay [2], the inhibition of aggregation was 19% (inactive). Also, the nuclei count in assay [2] is 65.6%; in assay [3], 111%. In addition, the fluorescence slope in assay [4] is -0.57 (inactive). Also, the NADPH fluorescence slope in assay [5] is 1.3e-05 (inactive). For the same compound, the slope in assay [6] was 0.00702 (inactive).

`CCOC(=O)c1oc2c(CN3CCN(C)CC3)c(O)ccc2c(=O)c1-c1ccccc1OC`: in assay [1], the cell count turned out to be 463. Also, the inhibition in assay [1] was 2.1% (inactive); in assay [3], -59% (inactive); in assay [7], 9.7% (inactive); in assay [8] it was 20.2% (inactive). Also, the inhibition of aggregation in assay [2] was -44.9% (inactive). Moreover, the nuclei count in assay [2] turned out to be 86.2%; in assay [3], 103%. Also, the fluorescence slope in assay [4] is -0.61 (inactive). Also, in assay [5], the NADPH fluorescence slope was 8.1e-06 (inactive). Also, the slope in assay [6] is 0.00673 (inactive).

For `Cc1cc(Cl)ccc1NC(=O)CSc1nnc(Cc2cccs2)n1Cc1ccco1`, the cell count in assay [1] was 270. In addition, the inhibition in assay [1] was -4.3% (inactive); in assay [3] it was -32.8% (inactive); in assay [7], 17.4% (inactive); in assay [8] it was 32.2% (inactive). Also, in assay [2], the inhibition of aggregation is 27.5% (inactive). In addition, the values for the nuclei count in assay [2] and in assay [3] were 74.6% and 102%, respectively. For the same compound, the fluorescence slope in assay [4] was -0.494 (inactive). Further, in assay [5], the NADPH fluorescence slope is -5e-05 (inactive). For the same compound, the slope in assay [6] is 0.00645 (inactive).

For `Cc1ccc(C2c3c(oc4ccccc4c3=O)C(=O)N2c2nnc(C(C)C)s2)o1` (configuration not stated), in assay [1], the cell count amounted to 622. In addition, the inhibition was -13.1% (inactive) in assay [1], -37.8% (inactive) in assay [3], 9.17% (inactive) in assay [7] and 19.7% (inactive) in assay [8]. Moreover, the inhibition of aggregation in assay [2] was -21.4% (inactive). Also, the nuclei count in assay [2] is 90.4%; in assay [3], 102%. In addition, the fluorescence slope in assay [4] is -0.436 (inactive). For the same compound, the NADPH fluorescence slope in assay [5] was -5.6e-05 (inactive). In addition, the slope in assay [6] was 0.00484 (inactive).

Turning to `Cc1ccc(S(=O)(=O)C2(C(=O)Nc3cccnc3)CC2)cc1`, in assay [1], the cell count was found to be 579. In addition, the inhibition in assay [1] is 8.8% (inactive); in assay [3], -126% (inactive); in assay [7], 9.66% (inactive); in assay [8] it was 28.7% (inactive). In assay [2], the inhibition of aggregation is 14.7% (inactive). The nuclei count in assay [2] came out at 93.3%; in assay [3], 98.8%. Moreover, in assay [4], the fluorescence slope is -0.573 (inactive). In addition, the NADPH fluorescence slope in assay [5] was -2.5e-05 (inactive). Also, in assay [6], the slope was 0.00528 (inactive).

Turning to `COc1ccc(C)cc1S(=O)(=O)N(C)CC(=O)Nc1ccc2c(c1)OCCO2`, the cell count in assay [1] was determined as 489. The inhibition was -8.1% (inactive) in assay [1], 22.5% (inactive) in assay [3], -4.31% (inactive) in assay [7] and -10.2% (inactive) in assay [8]. Also, in assay [2], the inhibition of aggregation is 7.6% (inactive). In addition, the results for the nuclei count in assay [2] and in assay [3] were 92.1% and 110%, respectively. Also, the fluorescence slope in assay [4] is -0.427 (inactive). In addition, the NADPH fluorescence slope in assay [5] was 3.4e-05 (inactive). For the same compound, the slope in assay [6] was 0.00534 (inactive).

For `CCOC(=O)c1ccccc1NC(=O)c1c(O)c2ccccc2n(CC)c1=O`, the cell count in assay [1] came to 649. Besides, the inhibition in assay [1] is -12.8% (inactive); in assay [3], 20.2% (inactive); in assay [7], -2.85% (inactive); in assay [8], 9.26% (inactive). Moreover, the inhibition of aggregation in assay [2] is -35.3% (inactive). Further, the nuclei count in assay [2] was found to be 101%; in assay [3] it was 120%. The fluorescence slope in assay [4] is -0.489 (inactive). Further, the NADPH fluorescence slope in assay [5] was -0.000195 (inactive). Also, the slope in assay [6] is 0.00747 (inactive).

Regarding `O=C(NCc1ccco1)C1CCN(c2ccc(N3CCOCC3)nn2)CC1`, in assay [1], the cell count was found to be 633. Besides, the inhibition in assay [1] is 1.6% (inactive); in assay [3], -70.8% (inactive); in assay [7], -14.1% (inactive); in assay [8] it was -20.9% (inactive). Also, in assay [2], the inhibition of aggregation is 4.1% (inactive). For the same compound, the nuclei count in assay [2] turned out to be 92.4%; in assay [3], 110%. Further, the fluorescence slope in assay [4] is -0.387 (inactive). In addition, in assay [5], the NADPH fluorescence slope was 8e-06 (inactive). In addition, the slope in assay [6] was 0.00458 (inactive).

In the case of `O=C1C/C(=C/NCc2ccccc2)C(=O)N1`, the cell count in assay [1] was 464. The inhibition is -7.4% (inactive) in assay [1], -106% (inactive) in assay [3], 4.55% (inactive) in assay [7] and 30.7% (inactive) in assay [8]. In addition, the inhibition of aggregation in assay [2] is 22.7% (inactive). For the same compound, the nuclei count is 67.6% in assay [2] and 95.9% in assay [3]. The fluorescence slope in assay [4] was -0.423 (inactive). The NADPH fluorescence slope in assay [5] is -2.2e-05 (inactive). The slope in assay [6] is 0.0024 (inactive).

The values above are taken from PubChem BioAssay.
